Data on 36 compounds can be found in PubChem BioAssay.

A short description of this assay: compound effects on lung adenocarcinoma cell viability – A549, calcein-AM fluorescence, 48 h, basal, profiling panel (AID 1162). Note: test concentration not given here. As to conditions: higher = more signal.
Take `COC(=O)c1c(CC[C@@H](CO)NC(=O)N2CCC[C@H]2Cn2cc(-c3ccccn3)nn2)oc(C(C)=O)c1C(=O)OC`: the z-score is -0.204.
With `CCN(CC)c1ccc(N2CC=CC34O[C@@H]5/C=C\CCCOC(=O)C5[C@H]3C(=O)N(CCO)[C@@H]4C2=O)cc1` (stereo partly specified) the figure was 1.05; with `CCOC(=O)C1=CCC(c2ccccc2)N(S(=O)(=O)CC[Si](C)(C)C)C1` (stereo unspecified), -0.557; with `NCCCCCNC(=O)[C@@H]1C[C@@H]2C(=O)NCC(=O)N2[C@@H]1c1ccc(O)cc1`, 0.685.
The same measure for `CC(C)(C)OC(=O)CC[C@]1(C(=O)O)N=C(c2ccc(OCCCO)cc2)O[C@H]1c1ccccc1N=[N+]=[N-]`: 0.559.
The same measure for `O=C1C2C=CC(C(O)C(c3ccccc3)c3ccccc3)N(n3cnnc3)C2C(=O)N1Cc1ccccc1` (stereo unspecified): -1.03; for `COc1ccc([Si](C)(C)[C@H]2[C@H](CCn3cc([C@H](O)c4ccccc4)nn3)O[C@@]3(C(=O)N(Cc4cccc(N5CCOC5=O)c4)c4ccccc43)[C@@H]2C)cc1`: 0.377; for `COCCOC(=O)N1C(=O)[C@@]2(c3cc(C#Cc4ccc(OC)cc4)ccc31)[C@H](C(N)=O)[C@H]1C(=O)O[C@H](c3ccccc3)[C@H](c3ccccc3)N1[C@@H]2c1ccccc1OCCO`: -1.25.
On to `CC(CO)N1C(=O)[C@@H]2C3C(=O)OCCC/C=C\[C@H]3OC23C=CCN(c2ccc4ccccc4c2)C(=O)[C@@H]13` (stereo partly specified), for which the z-score was 0.149.
With `O=C1NC(=O)C2C1C=CC(C(O)C(c1ccccc1)c1ccccc1)N2Nc1ccc(Cl)cc1Cl` (stereo unspecified) the figure was -2.92.
For the compound `CC(=O)n1cc(C(O)C2C=CC3C(=O)N(C)C(=O)C3N2Nc2ccccc2)c2ccccc21` (stereo unspecified), the z-score is -0.617.
With `CC(C)C[C@@H]1NC(=O)[C@H]2C[C@@H](C(=O)NCCCCCCN(C)C)[C@@H](c3ccc(O)cc3)N2C1=O` the figure was -1.06.
The same measure for `CCN(CC)c1ccc(N2CC=CC34O[C@@H]5/C=C\CCC(C)OC(=O)C5[C@H]3C(=O)N(C(CO)C(C)C)[C@@H]4C2=O)cc1` (stereo partly specified): -0.0553.
For `C=CCNC(=O)[C@H]1[C@@H]2C(=O)O[C@@H](c3ccccc3)[C@@H](c3ccccc3)N2[C@@H](c2ccccc2OCCO)[C@]12C(=O)Nc1ccc(C#CC3=CCCCC3)cc12`, the z-score was -1.64.
With `CCOC(=O)[C@H]1C/C=C/C[C@H](C(=O)OCC)C(=O)O[C@H]2[C@@H](OC)O[C@H](CO)[C@@H](OC(=O)Nc3cccc(F)c3)[C@@H]2OC1=O`, the z-score is -3.9.
The same measure for `CCCC[C@H]1OB(O)C[C@H]2C1=C(COc1ccccc1)C[C@H]1C(=O)N(C)C(=O)[C@H]12`: 0.498.
The same measure for `OC([C@@H]1CC(c2ccccc2)=NO1)[C@H]1CC(c2ccccc2)=NO1` (stereo partly specified): 1.51.
With `CN(C)C(=O)[C@]1(Cc2ccccc2N=[N+]=[N-])N=C(c2ccc(OCCCO)cc2)O[C@@H]1c1ccccc1` the figure was -0.54; with `CCCCCN1CC=CC23O[C@@H]4/C=C\CCCOC(=O)C4[C@H]2C(=O)N(CCCO)[C@@H]3C1=O` (stereo partly specified), -0.335.
With `CC(C)[C@@H](CO)NC(=O)[C@H]1[C@@H](c2ccccc2)N(c2ccccc2)O[C@@H]1C`, the z-score was 0.407.
Take `C=CC[C@@]1(C(=O)N(C)C)N=C(c2ccc(OCCCO)cc2)O[C@@H]1c1ccccc1N=[N+]=[N-]`: the z-score was 0.459.
The same measure for `C=C(C)C1C(=C)CN([C@H](CO)c2ccccc2)C1=O` (stereo partly specified): -0.488.
As for `O=C(O)[C@@]1(CCS(=O)(=O)c2ccccc2)COC(c2ccc(OCCCO)cc2)=N1`, the z-score was 0.518.
Turning to `COC(=O)[C@@]1(Cc2ccc(OC)cc2)[C@H]2c3cc(C(=O)N(C)C)n(CCN4CNCC4=O)c3C[C@H]2CN1C(=O)c1ccccc1`, the z-score is -0.663.
For the compound `[N-]=[N+]=NCc1ccccc1[C@@H]1OC(c2ccc(OCCCO)cc2)=N[C@]1(Cc1ccccc1N=[N+]=[N-])C(=O)N1CCOCC1`, the z-score was 0.328.
The same measure for `CN(C)CCCCCCNC(=O)[C@@H]1C[C@@H]2C(=O)N[C@@H](CCCCN)C(=O)N2[C@@H]1c1cccc(OCCO)c1`: 0.73.
The same measure for `CN1C(=O)C2C=CC(C(O)C3=C[C@H]4C[C@@H](C3)C4(C)C)N(Nc3ccccc3)C2C1=O` (stereo partly specified): -0.456; for `COC(=O)c1c(CC[C@@H](CO)NC(=O)N[C@H](Cn2cc(Cc3ccccc3)nn2)C(C)C)oc(C(C)=O)c1C(=O)OC`: -0.138; for `CN(C)CCCNC(=O)[C@@]1(c2ccc([N+](=O)[O-])cc2)CC(=O)N(C2CCCCC2)[C@@H]1c1ccc(CO)cc1`: 0.259.
The same measure for `C=CCN1C(=O)[C@@]2(O[C@@H](CCO)[C@H]([Si](C)(C)c3ccc(OC)cc3)[C@H]2C)c2cc(NC(=O)c3ccc(OC)cc3)ccc21`: -0.52; for `COc1ccc([C@H]2C[C@H]3C(Br)=C[C@@H]2C(=O)[C@]32CO2)cc1`: 0.321; for `COc1ccc(C(=O)Nc2ccc(CN3C(=O)[C@@]4(O[C@@H](CC(=O)N5CCC[C@H]5CO)[C@H]([Si](C)(C)c5ccc(OC)cc5)[C@H]4C)c4ccccc43)cc2)cc1`: 0.571.
For the compound `COCCOC(=O)N1C(=O)[C@@]2(c3cc(C#CC4=CCCCC4)ccc31)[C@H](C(=O)Nc1nc3ccccc3s1)[C@H]1C(=O)O[C@H](c3ccccc3)[C@H](c3ccccc3)N1[C@@H]2c1ccc(OCCO)cc1`, the z-score is -0.104.
With `C=CCOC(=O)[C@H]1[C@@H]2C(=O)O[C@@H](c3ccccc3)[C@@H](c3ccccc3)N2[C@@H](c2ccc(OCCOC(=O)[C@H]3C[C@H]4C(=O)N5CCC[C@H]5C(=O)N4[C@H]3c3ccc(O)cc3)cc2)[C@]12C(=O)Nc1ccccc12` the figure was -0.45; with `C=C(CCCC)/C(=C/C[C@@H](OC(C)=O)c1ccccc1OCCO)c1cnc2ccccc2c1`, -0.865.
The same measure for `Cc1ccc(C(C)CC(O)C2C=CC3C(=O)N(c4ccccc4)C(=O)C3N2Nc2ccc([N+](=O)[O-])cc2)o1` (stereo unspecified): -0.483.
